Vif-APOBEC3F blk = blocks the Vif interaction with APOBEC3F. AID 602313. Potency, µM (doses to about 46.1 µM). HeLa A3F-eYFP + Vif (tagged APOBEC3F with the HIV-1 protein that degrades it), YFP fluorescence increase. 0.2% of 390,000 active; note: nearly all actives have a fitted effect of over 65% in size
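HeLa cells stably expressing Vif plus C-terminally eYFP-tagged A3F were seeded, incubated overnight at 37 deg C, dosed with compound, incubated overnight again at 37 deg C. Yellow fluorescence (Ex 488/Em 500-530) reported blocked Vif-mediated A3F-eYFP degradation.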
PLK1 PBD block = blocks phosphopeptide binding to human PLK1 polo-box domain | Potency, µM, usual class: inhibitors | Plk1 PBD binding of FITC phosphopeptide, fluorescence polarization | 2.8% of 360,000 active | P53350; note: series mostly up to about 57 µM; nearly all actives have a fitted effect of over 65% in size
Vif-A3G inh = inhibitors of Vif-APOBEC3G interaction. 0.076% of 410,000 active. HeLa A3G-eYFP + Vif (tagged APOBEC3G with the HIV-1 protein that degrades it), YFP fluorescence, overnight. Q9HC16. Potency, µM (doses to about 46.1 µM), usual class: inhibitors; note: nearly all actives have a fitted effect of over 60% in size
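HeLa cells stably expressing Vif and C-terminally eYFP-tagged A3G, seeded overnight at 37 deg C, then exposed to compound by pintool overnight at 37 deg C. Rise in yellow fluorescence (Ex 488/Em 500-530, Acumen) marks blocked Vif-driven A3G degradation.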
TSHR antagonist = blocks TSH signaling through the human TSH receptor. activity change, negative = inhibition, % at 11.5 µM. 0.2% of 330,000 active. TSHR-expressing cells, TSH-stimulated cAMP HTRF, 2 h; stronger effect = lower value. AID 504810. P16473;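 active = activity change below a set negative limit, meaning inhibition stronger than a set level, cut at about -70% in these data; inconclusive = activity change between two set negative limits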
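Inhibition of cAMP made by TSHR-expressing cells under TSH stimulation (4nM final, EC80; 2 h, 37 deg C) is quantified with a one-step lysis HTRF kit, anti-cAMP cryptate versus cAMP-d2.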
VDR inh = inhibitors of human vitamin D receptor | 0.93% of 400,000 active | VDR-SRC2-3 peptide fluorescence polarization, 2 h | Potency, µM, usual class: inhibitors | P11473 | AID 504847
Target sequence (P11473 whole entry, looked up): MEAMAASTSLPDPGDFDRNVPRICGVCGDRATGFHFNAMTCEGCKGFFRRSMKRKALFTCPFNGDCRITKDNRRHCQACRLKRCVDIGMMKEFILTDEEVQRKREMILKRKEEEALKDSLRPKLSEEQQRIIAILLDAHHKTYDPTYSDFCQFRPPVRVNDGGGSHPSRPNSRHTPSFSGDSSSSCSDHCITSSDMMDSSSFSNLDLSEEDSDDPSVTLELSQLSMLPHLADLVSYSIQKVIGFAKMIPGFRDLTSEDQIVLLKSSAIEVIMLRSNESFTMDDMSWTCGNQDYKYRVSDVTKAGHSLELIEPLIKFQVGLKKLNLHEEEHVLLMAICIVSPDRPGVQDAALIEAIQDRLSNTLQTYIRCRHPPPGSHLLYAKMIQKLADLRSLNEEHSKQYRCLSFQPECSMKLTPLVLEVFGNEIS
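Inhibition of the VDR/SRC2-3 peptide interaction is quantified by fluorescence polarization. Compounds (23 nl, pintool) incubate with the reagents for 2 hours at ambient room temperature.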
Of the large screens only hits and unclear results are named; the others gave an inactive call; ! = a repeat was not active. Sampled rows, rich in hits. Any-hit rate of the full collection: about 3.1%. Unless noted, calls come from the whole dose curve; as a rule, active = well fitted curve in the direction sought with a large enough effect; inconclusive = small, poorly fitted or top-dose-only effect, or another doubt; inactive = no such curve, though single readings can be large; an effect the other way counts as inactive or inconclusive.

C/C=C1/C[C@@H](C)[C@](O)(CO)C(=O)OCC2=CCN3CC[C@@H](OC1=O)C23 (some centres not stated)	none (no result: Vif-APOBEC3F blk, PLK1 PBD block, Vif-A3G inh, TSHR antagonist)
CCN(CC)C(=O)c1ccc2c(c1)C1C(Cl)C(Sc3ccccc3[N+](=O)[O-])CC1C(C(=O)O)N2 (configuration not stated)	PLK1 PBD block 6.7µM
CC(Oc1cc2oc(=O)c3c(c2cc1Cl)CCCC3)C(=O)NCc1ccccn1 (configuration not stated)	PLK1 PBD block 24µM
O=C(O)COc1ccc(/C=C2/SC(=S)N(Cc3ccccc3)C2=O)cc1	PLK1 PBD block inconclusive, VDR inh inconclusive
C=C(C)[C@H]1C2C(=O)O[C@H]1[C@H]1OC(=O)[C@@]34O[C@@H]3C[C@]2(O)[C@@]14C	none (no result: Vif-APOBEC3F blk, PLK1 PBD block, Vif-A3G inh, TSHR antagonist)
Cc1cc(OCC(=O)NCc2ccncc2)c2c3c(c(=O)oc2c1)CCC3	none
O=C(O)Cn1cc(/C=C2\C(=O)NC(=O)N(Cc3ccco3)C2=O)c2ccccc21	PLK1 PBD block 9.5µM, VDR inh inconclusive
Cc1ccc(CNC(=O)c2ccccc2NC(=O)c2nsc3ccccc23)cc1	Vif-APOBEC3F blk 13µM (no result: PLK1 PBD block, TSHR antagonist)
COCCNC(=O)Cn1cc(C(=O)c2ccccc2F)c2ccccc21	PLK1 PBD block 30µM, VDR inh inconclusive
N#CC1=C(N)Oc2c(c(=O)oc3ccccc23)C1c1ccc([N+](=O)[O-])o1 (configuration not stated)	Vif-APOBEC3F blk inconclusive, PLK1 PBD block 21µM, VDR inh inconclusive
CCCN1CCc2cccc3c2C1Cc1ccc(O)c(O)c1-3 (configuration not stated)	none (no result: Vif-APOBEC3F blk, PLK1 PBD block, Vif-A3G inh, TSHR antagonist)
Nc1ccccc1C(=O)O	none (no result: Vif-APOBEC3F blk, PLK1 PBD block, Vif-A3G inh, TSHR antagonist)
c1ccc(N2CCN(c3ccccc3)CC2)cc1	none (no result: Vif-APOBEC3F blk, PLK1 PBD block, TSHR antagonist, VDR inh)
Cc1ccc(C(=O)CN2CCOCC2)cc1	none (no result: Vif-APOBEC3F blk, PLK1 PBD block, TSHR antagonist, VDR inh)
CC(C)(O)C1C2OC(=O)C1[C@]1(O)CC3O[C@@]34C(=O)OC2[C@@]14C (some centres not stated)	none (no result: Vif-APOBEC3F blk, PLK1 PBD block, Vif-A3G inh, TSHR antagonist)
Cc1noc(C)c1C(=O)N1CCC2(CCCN(CC(C)C)C2)CC1	none (no result: Vif-APOBEC3F blk, PLK1 PBD block, Vif-A3G inh, TSHR antagonist)
CCCCn1c(NS(=O)(=O)c2ccccc2)c(C(=O)OCC)c2nc3ccccc3nc21	PLK1 PBD block inconclusive, VDR inh 45µM
Cc1ccc(NC2C(=O)NC(=O)NC2=O)cc1	VDR inh 14µM (no result: TSHR antagonist)
C=C1C=C(C(F)F)n2ncc(C(=O)NCc3ccccc3F)c2N1	none (no result: Vif-APOBEC3F blk, PLK1 PBD block, TSHR antagonist, VDR inh)
CCCN1CCc2cc(O)cc3c2[C@H]1Cc1ccc(O)c(O)c1-3	VDR inh 5µM!
O=C(c1ccccc1F)c1cn(CC(=O)N2CCCC2)c2ccccc12	PLK1 PBD block 3µM
O=C1CS[C@@H](c2ccccc2Cl)c2cc(Cl)ccc2N1	none (no result: Vif-APOBEC3F blk, PLK1 PBD block, Vif-A3G inh, TSHR antagonist)
O=C(CCN1CCN(c2ccccc2)CC1)c1ccc(Br)cc1	PLK1 PBD block 8.4µM, VDR inh 89µM
COc1ccc(CN2C(=O)NC(=O)/C(=C/c3ccoc3)C2=O)cc1	Vif-APOBEC3F blk inconclusive, PLK1 PBD block 2.4µM
O=C(CCl)c1ccc(O)c(O)c1	none (no result: Vif-APOBEC3F blk, PLK1 PBD block, TSHR antagonist, VDR inh)
COC(=O)Cn1cc(/C=C2\C(=O)NC(=O)N(c3ccccc3)C2=O)c2ccccc21	Vif-APOBEC3F blk inconclusive, PLK1 PBD block inconclusive
O=C(NCc1ccccc1)c1cccn(Cc2ccccc2)c1=O	none
CCOP1(=S)Oc2cc3c(cc2C(C(=O)OC)(C(F)(F)F)O1)OCO3 (configuration not stated)	PLK1 PBD block 24µM, VDR inh 79µM
Cc1ccc2c(c1Cl)NC(C(=O)O)C1CC(Sc3ccccc3[N+](=O)[O-])C(Cl)C21 (configuration not stated)	PLK1 PBD block 27µM
C=CCn1c(C)c(C=C2C(=O)NC(=O)NC2=O)c2ccccc21	PLK1 PBD block 27µM, VDR inh inconclusive
C=C(C)[C@H]1[C@H]2OC(=O)[C@@H]1[C@]1(O)C[C@H]3O[C@]34C(=O)O[C@H]2[C@@]14C	none (no result: Vif-APOBEC3F blk, PLK1 PBD block, Vif-A3G inh, TSHR antagonist)
C=C1C([C@@]2(C)C(OC(C)=O)CC(=O)O[C@@](C)(COC(C)=O)C2CC(=O)OC)C(OC=O)C(OC(=O)C(OC(C)=O)C(C)CC)[C@]2(C)C(c3ccoc3)CC(=O)C12O (some centres not stated)	none (no result: Vif-APOBEC3F blk, PLK1 PBD block, Vif-A3G inh, TSHR antagonist)
O=C1NC(=O)C(=C/C=C/c2coc3ccc(Br)cc3c2=O)C(=O)N1	none (no result: Vif-APOBEC3F blk, PLK1 PBD block, Vif-A3G inh, VDR inh)
ClC1=C(Cl)C(Cl)(C2(Cl)C(Cl)=C(Cl)C(Cl)=C2Cl)C(Cl)=C1Cl	VDR inh 3.2µM (no result: Vif-APOBEC3F blk, PLK1 PBD block, Vif-A3G inh, TSHR antagonist)
CN1Cc2c(ccc3c2OCO3)[C@@H]2[C@@H](O)Cc3cc4c(cc3[C@@H]21)OCO4	none (no result: Vif-APOBEC3F blk, PLK1 PBD block, Vif-A3G inh, TSHR antagonist)
COC(=O)[C@@]1(O)C[C@@H]2O[C@@]1(C)n1c3ccccc3c3c4c(c5c6ccccc6n2c5c31)C(=O)NC4	none (no result: Vif-APOBEC3F blk, PLK1 PBD block, Vif-A3G inh, TSHR antagonist)
CCS(=O)(=O)C(C)(C)S(=O)(=O)CC	none (no result: Vif-APOBEC3F blk, PLK1 PBD block, Vif-A3G inh, TSHR antagonist)
CN1CCc2cc(O)cc3c2[C@H]1Cc1ccc(O)c(O)c1-3	VDR inh 4.5µM!
Nc1c([N+](=O)[O-])ccc(Oc2ccccc2)c1Cl	none (no result: Vif-APOBEC3F blk, PLK1 PBD block, Vif-A3G inh, TSHR antagonist)
Cc1cc(/C=C2\C(=O)NC(=O)N(c3ccc(F)cc3)C2=O)c(C)n1-c1cccc(C(=O)O)c1	PLK1 PBD block 17µM
O=C(O)[C@@H]1Cc2[nH]cnc2C(c2cccnc2)N1 (some centres not stated)	none (no result: Vif-APOBEC3F blk, PLK1 PBD block, Vif-A3G inh, TSHR antagonist)
CC1(C)N([O])C(c2ccc(C(=O)O)cc2)=[N+]([O-])C1(C)C	none (no result: Vif-APOBEC3F blk, PLK1 PBD block, TSHR antagonist, VDR inh)
C=CCN1C(=O)NC(=O)/C(=C/c2ccc(N(C)C)c(Br)c2)C1=O	PLK1 PBD block 6.7µM, VDR inh 79µM
O=C(CCl)c1ccc(Oc2ccc(C(=O)CCl)cc2)cc1	VDR inh 7.1µM (no result: Vif-APOBEC3F blk, PLK1 PBD block, Vif-A3G inh, TSHR antagonist)
CCC(Sc1ccccc1)C(=O)OC1CC2CCC(C1)N2C (configuration not stated)	none (no result: Vif-APOBEC3F blk, PLK1 PBD block, Vif-A3G inh, TSHR antagonist)
COCCNC(=O)Cn1cc(C=C2C(=O)NC(=O)NC2=O)c2ccccc21	PLK1 PBD block 6.7µM

Screening data: PubChem BioAssay, National Center for Advancing Translational Sciences (NCATS)
